Reference: PubChem BioAssay (NCI)
Several values for one entry are separate records, joined by “and”; a condition that tells them apart may be missing. Equal entries are not always repeated. This is part of a sample that, as a whole, favours compounds with a hit. Of some 83,000 tested, about 20% had one in any assay.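 A percent growth of 40 corresponds to 60% growth inhibition; 0 means no net growth; -100 means all cells died. Active threshold: below 10.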 Activity calls are given as the source filed them.

What was measured:
Assay in all cases: NCI-60 one-dose screen, 48 h (100 = growth as untreated, 0 = no growth, -100 = all killed)
Conditions in all cases: 10 µM unless noted
[1] = system: NCI/ADR-RES ovarian
[2] = system: T-47D breast
[3] = system: BT-549 breast
[4] = system: MDA-MB-435 melanoma
[5] = system: SW-620 colon
[6] = system: MCF7 breast
[7] = system: HCT-116 colon
[8] = system: HCC-2998 colon
[9] = system: KM12 colon

SMILES | growth [1] | growth [2] | growth [3] | growth [4] | growth [5] | growth [6] | growth [7] | growth [8] | growth [9]
O=C(O)c1ccccc1N(CCO)CCCl | 95.1% (inactive) | 87.6% (inactive) | 95.9% (inactive) | 112% (inactive) | 107% (inactive) | 95.9% (inactive) | 95.3% (inactive) | 103% (inactive) | 103% (inactive)
CCC(=O)C(CC(C)N1CCCCCC1)(c1ccccc1)c1ccccc1 (centres undefined) | 102% (inactive) | 95.3% (inactive) | 97.4% (inactive) | 98.3% (inactive) | 99.1% (inactive) | 81.8% (inactive) | 72.1% (inactive) | 97.7% (inactive) | 107% (inactive)
COc1ccc2c(c1)c(-c1nc(-c3c[nH]c4ncccc34)cs1)cn2CCCCN1CCOCC1 | 63.3% (inactive) | 48% (inactive) | 84.2% (inactive) | -59% (active) | -63% (active) | 18.1% (inactive) | 32.5% (inactive) | 26.7% (inactive) | 16.4% (inactive)
CC1(C)CN=C(NN=C(/C=C/c2ccc(C(F)(F)F)cc2)/C=C/c2ccc(C(F)(F)F)cc2)NC1 | -68.4% (active) | -86.1% (active) | -16.8% (active) | -83.6% (active) | -52.6% (active) | -99.5% (active) | -85.8% (active) |  | -86.8% (active)
COc1cc(/C=C\[N+](=O)[O-])ccc1OCc1ccccc1 | 69.2% (inactive) | 49% (inactive) | 37.2% (inactive) | 20% (inactive) | 47.4% (inactive) | 9.62% (active) | 1% (active) | -70.4% (active) | 23.6% (inactive)
N[C@@H](CCC(=O)CCl)C(=O)O | 104% [20 µM] (inactive) | 93% [20 µM] (inactive) | 108% [20 µM] (inactive) | 103% [20 µM] (inactive) | 97.9% [20 µM] (inactive) | 87.9% [20 µM] (inactive) | 104% [20 µM] (inactive) | 111% [20 µM] (inactive) | 100% [20 µM] (inactive)
C[C@@]12CCCc3coc(c31)C(=O)c1cc3c(cc12)C(=O)C1=C(NCCS1(=O)=O)C3=O | 81.5% (inactive) | -45.9% (active) | -51.7% (active) | -83.5% (active) | -43.8% (active) | -54.1% (active) | -16.5% (active) | -30.8% (active) | 4.16% (active)
O=C(O)C(O)c1ccc(Cl)cc1 (centres undefined) | 106% (inactive) and 107% (inactive) | 93.1% (inactive) and 138% (inactive) | 101% (inactive) and 103% (inactive) | 105% (inactive) and 115% (inactive) | 107% (inactive) and 103% (inactive) | 97.1% (inactive) and 106% (inactive) | 93.7% (inactive) and 95.1% (inactive) | 98.3% (inactive) and 108% (inactive) | 108% (inactive) and 100% (inactive)
N#CC(C#N)=C(C#N)C#N | 110% (inactive) | 95.8% (inactive) | 104% (inactive) | 107% (inactive) | 104% (inactive) | 98.1% (inactive) | 102% (inactive) | 110% (inactive) | 108% (inactive)
COc1cc(C2C3=C(CCCC3=O)N(CCO)c3cc4c(cc32)CCC4)cc(OC)c1OC (centres undefined) | 87.8% (inactive) | 38.2% (inactive) | 109% (inactive) | 100% (inactive) | 103% (inactive) | 23% (inactive) | 68.6% (inactive) | 78.9% (inactive) | 90.5% (inactive)
CC1(C)C2CCC1(CS(=O)(=O)O)C(=O)C2 (centres undefined) | 104% (inactive) and 112% (inactive) | 87.1% (inactive) and 115% (inactive) | 95.3% (inactive) and 94.8% (inactive) | 96.1% (inactive) and 105% (inactive) | 99% (inactive) and 111% (inactive) | 101% (inactive) and 112% (inactive) | 97.9% (inactive) and 101% (inactive) | 92.2% (inactive) and 133% (inactive) | 101% (inactive) and 104% (inactive)
C=C1C(=O)OC2CC3(C)OC3C3OC3C3=CC(OC3=O)C12 (centres undefined) | 35.9% (inactive) and 103% (inactive) | 5.88% (active) and 16.2% (inactive) | 98.2% (inactive) | 98.3% (inactive) and 98.4% (inactive) | 3.21% (active) and 7.75% (active) | 84.4% (inactive) and 78.6% (inactive) | 2.43% (active) and 17.7% (inactive) | 103% (inactive) | 104% (inactive) and 103% (inactive)
C[C@]12CC[C@H](O)C[C@@H]1CC[C@@H]1[C@@H]2CC[C@]2(C)OC(=O)CC[C@@H]12 | 101% (inactive) | 63.6% (inactive) | 88.2% (inactive) | 102% (inactive) | 115% (inactive) | 96.8% (inactive) | 88.6% (inactive) | 102% (inactive) | 92.5% (inactive)
C[N+]1(C)CCCC1c1cccnc1 (centres undefined) | 111% (inactive) | 96.5% (inactive) | 85.3% (inactive) | 108% (inactive) | 100% (inactive) | 90.9% (inactive) | 92.5% (inactive) | 91.2% (inactive) | 103% (inactive)
O=NN1CCCCC1 | 110% (inactive) | 102% (inactive) | 104% (inactive) | 118% (inactive) | 107% (inactive) | 90.8% (inactive) | 108% (inactive) |  | 104% (inactive)
CN(C)C(=S)SSC(=S)N(C)C | 110% (inactive) and 113% (inactive) | 85.8% (inactive) and 95.4% (inactive) | 101% (inactive) and 111% (inactive) | 97.3% (inactive) | 69.2% (inactive) and 98% (inactive) | 70.9% (inactive) | 99% (inactive) | 109% (inactive) | 81.8% (inactive) and 95.8% (inactive)
CC1=C(C)C(=O)O[C@@H]([C@](C)(O)[C@]2(O)CC[C@@]3(O)[C@@H]4C[C@H]5O[C@]56CC=CC(=O)[C@]6(C)[C@H]4CC[C@]23C)C1 | 42.6% (inactive) | 0.829% (active) | -24.4% (active) | 3.13% (active) | -37% (active) | -16.3% (active) | -4.21% (active) | -69.8% (active) | -24.2% (active)
CC[C@H](C)[C@H](NC(=O)[C@H]1CCCCN1C)C(=O)N(C)[C@H](C[C@@H](OC(C)=O)c1nc(C(=O)N[C@@H](Cc2ccccc2)C[C@H](C)C(=O)O)cs1)C(C)C | 12.2% (inactive) | 70.5% (inactive) | -37.2% (active) | -10.9% (active) | 35.2% (inactive) | 14.6% (inactive) | 5.71% (active) | 13.7% (inactive) | 0.294% (active)
CC[C@H](C)[C@H](NC(=O)CN(C)C)C(=O)N(C)[C@H](C[C@@H](OC(C)=O)c1nc(C(=O)NC23CC(C(=O)OC)(C2)C3)cs1)C(C)C | 77.8% (inactive) | 50.4% (inactive) | 14.2% (inactive) | -38.9% (active) | 30.9% (inactive) | 17.9% (inactive) | 4.85% (active) | 20.4% (inactive) | 11.4% (inactive)
CC1(C)C=Cc2c(ccc3c2[N+]([O-])=C2C3=C[C@@]34NC(=O)[C@]5(CCCN5C3=O)C[C@@H]4C2(C)C)O1 | 54.6% (inactive) | 53.2% (inactive) | 39.8% (inactive) | 47.3% (inactive) | 12.9% (inactive) | 17.9% (inactive) | 17.4% (inactive) | 78.1% (inactive) | 47.5% (inactive)
CC[C@H](C)[C@H](NC(=O)[C@H]1CCCCN1C)C(=O)N(C)[C@H](C[C@@H](OC(C)=O)c1nc(C(=O)NC23C4C5C2C2C3C4C52C(=O)OC)cs1)C(C)C (some centres undefined) | 10.9% (inactive) | 73.3% (inactive) | -36% (active) | -0.902% (active) | 41.9% (inactive) | 13.7% (inactive) | 7.22% (active) | 9.29% (active) | -3.83% (active)
Cc1nc2ccccc2c(=O)n1-c1ccccc1F | 112% (inactive) | 79.1% (inactive) | 105% (inactive) | 102% (inactive) | 105% (inactive) | 93.9% (inactive) | 98.7% (inactive) | 108% (inactive) | 105% (inactive)
O=P(O)(Nc1ccccc1)Nc1ccccc1 | 76.9% (inactive) | 97% (inactive) | 100% (inactive) | 88.5% (inactive) | 86.2% (inactive) | 97.3% (inactive) | 89.1% (inactive) |  | 95.9% (inactive)
C[C@@H]1C/C=C\C(=O)O[C@H](/C=C/C#C/C=C/C(C)(C)[C@@H](O)c2cccc(O)c2Br)[C@@H](C)/C=C/[C@H](C)C[C@H](OC(N)=O)C1 | 33.5% (inactive) | 12.6% (inactive) | 43.8% (inactive) | 19.2% (inactive) | 30.4% (inactive) | 18.6% (inactive) | 14.2% (inactive) | 28.2% (inactive) | 40.3% (inactive)
O=C(NCCCN1CC1)Nc1cccc2ccccc12 | 101% (inactive) | 86.4% (inactive) | 90.3% (inactive) and 105% (inactive) | 108% (inactive) and 88% (inactive) | 99% (inactive) and 89.6% (inactive) | 82% (inactive) and 77.9% (inactive) | 98.1% (inactive) and 94.2% (inactive) | 97.9% (inactive) and 93.4% (inactive) | 103% (inactive) and 102% (inactive)
COc1ccc(N)cc1N | 106% (inactive) | 96.1% (inactive) | 112% (inactive) | 122% (inactive) | 107% (inactive) | 94.8% (inactive) | 108% (inactive) | 119% (inactive) | 99.7% (inactive)
COC1C(O)CC(OC2CC(Oc3cc4cc5c(c(O)c4c(O)c3C)C(=O)[C@@H](OC3CC(OC4CC(OC6CC(C)(O)C(OC(C)=O)C(C)O6)C(O)C(C)O4)C(O)C(C)O3)[C@H]([C@H](OC)C(=O)[C@@H](O)[C@@H](C)O)C5)OC(C)C2OC(C)=O)OC1C (some centres undefined) | -33.9% (active) | -7.93% (active) | -68.3% (active) | -100% (active) | -16.1% (active) | -18.4% (active) | 0.84% (active) |  | -34.6% (active)
